Data on 38 molecules can be found in PubChem BioAssay (Tox21).

Records with an inconclusive call do not appear. Entries that show only a call come without a potency. Activity calls are given as the source filed them. Calls come from the whole dose curve; as a rule, active = well fitted inhibition curve with a large enough effect in the repeat runs; inconclusive = weak or mixed curves, or effect the other way; inactive = no such curve, though single readings can be large or run the other way. Where a SMILES comes first, the peptide text is derived from it. [ ]: non-standard residue; d: D form. pGlu = O=C1CC[C@@H](C(=O)O)N1
Potency is the fitted concentration of half-maximal effect.

For this assay, the target named is Nuclear receptor subfamily 1 group I member 3 (Homo sapiens) (UniProt Q14994). In words: qHTS assay to identify small molecule antagonists of the constitutive androstane receptor (CAR) signaling pathway (AID 1224838). Note: nearly all actives have a fitted effect of over 40% in size. The note with it: HepG2-CYP2B6-hCAR luciferase, CITCO-stimulated, 24 h; series mostly up to 92.4 µM. The essentials: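 Luminescence from a CYP2B6-2.2kb promoter reporter in hCAR-expressing HepG2 cells reflects CAR signaling. Cells received compounds at 15 concentrations and 50 nM CITCO (final), then incubated 24 h at 37 C/5% CO2.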
Chain of Nuclear receptor subfamily 1 group I member 3 (Homo sapiens) (Q14994 whole entry, looked up): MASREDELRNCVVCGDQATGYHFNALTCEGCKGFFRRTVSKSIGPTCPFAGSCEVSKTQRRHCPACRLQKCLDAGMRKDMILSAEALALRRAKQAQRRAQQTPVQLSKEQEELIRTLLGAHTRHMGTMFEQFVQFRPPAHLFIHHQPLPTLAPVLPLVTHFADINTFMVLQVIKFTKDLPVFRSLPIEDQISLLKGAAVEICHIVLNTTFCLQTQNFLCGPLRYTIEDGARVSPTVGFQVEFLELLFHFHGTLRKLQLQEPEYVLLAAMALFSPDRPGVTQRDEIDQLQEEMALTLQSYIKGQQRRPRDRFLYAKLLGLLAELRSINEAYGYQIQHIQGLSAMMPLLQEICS
On the technique in general: qHTS replaces the single test concentration by a dilution series.
With `Clc1cc(Cl)c(Cl)nc1Cl`, the Potency result is “inactive”. Take `C[C@@H]1CCC[C@H](C)N1`: the Potency result was “inactive”. For `CCOC(=O)OC(C)OC1=C(C(=O)Nc2ccccn2)N(C)S(=O)(=O)c2ccccc21` (stereo not drawn), the Potency entry was “inactive”.

`O=C(O)CC(C(=O)O)S(=O)(=O)O` (stereo not drawn): the Potency entry is “inactive”. `[O-][n+]1cccc(CO)c1`: the Potency result was “inactive”. On to `CC(=O)c1ccccc1[N+](=O)[O-]`, for which the Potency entry is “inactive”.

`Cc1cccc(C)c1NC(=O)CC12CCCN1CCC2`: the Potency entry is “inactive”. On to `OCCCCCO`, for which the Potency result is “inactive”. As for `CC(COc1ccccc1)NN` (stereo not drawn), the Potency entry was “inactive”. For `NS(=O)(=O)Cc1noc2ccccc12`, the Potency result was “inactive”. On to `Cc1cc(C)c(N=Nc2c(O)c(S(=O)(=O)O)cc3cc(S(=O)(=O)O)ccc23)cc1C`, for which the activity, negative = inhibition was -3.25% [at 8.39 µM] (inactive).

Turning to `Nc1c2c(nc3c1CCC3)CCCC2`, the Potency result was “inactive”. `O=S(=O)(O)c1cccc2c(S(=O)(=O)O)cccc12`: the Potency result is “inactive”. Consider `CCCCCCCCN1CCCC1=O`, for which the Potency result was “inactive”. As for `CNCC(O)c1ccc(O)c(O)c1` (stereo not drawn), the Potency entry was “inactive”. On to `O=S(=O)(O)c1cccc(S(=O)(=O)O)c1`, for which the Potency entry was “inactive”. With `CCCO[Si](OCCC)(OCCC)OCCC`, the Potency entry is “inactive”.

`CC[C@H]1OC(=O)[C@H](C)[C@@H](O[C@H]2C[C@@](C)(OC)[C@@H](O)[C@H](C)O2)[C@H](C)[C@@H](O[C@@H]2O[C@H](C)C[C@H](N(C)C)[C@H]2O)[C@](C)(OC)C[C@@H](C)C(=O)[C@H](C)[C@@H](O)[C@]1(C)O`: the Potency result is “inactive”. Take `C=CCCCCCCCCC(=O)OCC`: the Potency result was “inactive”. As to `CO[Si](C)(OC)c1ccccc1`, the Potency result was “inactive”. For the molecule `C=CCCC(=O)O`, the Potency entry is “inactive”.

Turning to `O=Cc1cccc(Br)c1`, the Potency entry was “inactive”. `CN1C(C)(C)CC(O)CC1(C)C`: the Potency result was “inactive”.

Regarding `C[N+]1(CC2COC(c3ccccc3)(c3ccccc3)O2)CCCCC1` (stereo not drawn), the activity, negative = inhibition is -9.35% [at 19 µM] (inactive).

Take `Clc1cc(Cl)cc(Cl)c1`: the Potency result is “inactive”. For `CCOC(=O)COC(=O)c1ccccc1C(=O)OCC`, the Potency entry is “inactive”. On the same count and under the same terms, the entry for `CC1=NN(c2cccc(S(=O)(=O)O)c2)C(=O)C1` is “inactive”; for `CN1CCC(=C2c3ccccc3CCc3cccnc32)CC1` it is “inactive”.

As for `Cc1nc(C2CCCCC2)c(-c2ccc(S(N)(=O)=O)c(F)c2)o1`, the Potency entry was “inactive”. As to `Nc1ccn([C@@H]2O[C@H](CO)[C@@H](O)C2(F)F)c(=O)n1`, the Potency was 596 nM (active). On to `CCCCCCC1CCC(=O)O1` (stereo not drawn), for which the Potency entry was “inactive”. Still for that read-out and setting: the entry for `C=COCC1CCC(COC=C)CC1` (stereo not drawn) is “inactive”. With `CC1(C)OC[C@@H](COC(=O)CCc2ccc(OC[C@@H](O)CNCCNC(=O)N3CCOCC3)cc2)O1`, the Potency entry is “inactive”. Still for that read-out and setting: to `CC(=O)Oc1cccc(C)c1` belongs “inactive”; to `CCC(C(=O)NC(=O)NC(C)=O)c1ccccc1` (stereo not drawn), “inactive”; to `O=C(O)CCCC[P+](c1ccccc1)(c1ccccc1)c1ccccc1`, “inactive”. Still for that read-out and setting: the entry for `CCCCOCCOC(=O)CCCCCCCCC(=O)OCCOCCCC` is “inactive”; for `CCNC(=O)[C@@H]1CCCN1C(=O)[C@H](CCCN=C(N)N)NC(=O)[C@H](CC(C)C)NC(=O)CNC(=O)[C@H](Cc1ccc(O)cc1)NC(=O)[C@H](CO)NC(=O)[C@H](Cc1c[nH]c2ccccc12)NC(=O)[C@H](Cc1cnc[nH]1)NC(=O)[C@@H]1CCC(=O)N1` ([pGlu]HWSYGLRP-NHEt) it is “inactive”.
